Source: PubChem BioAssay (NCATS)
Inconclusive results are not listed. Where a call stands in place of a potency, no number is given. Activity calls are given as the source filed them. Unless noted, calls come from the whole dose curve; as a rule, active = well fitted curve in the direction sought with a large enough effect; inconclusive = small, poorly fitted or top-dose-only effect, or another doubt; inactive = no such curve, though single readings can be large; an effect the other way counts as inactive or inconclusive.

Legend:
[1] = biological target: Cytochrome P450 1A2 (Homo sapiens) (UniProt P05177); assay: p450-cyp1a2 (AID 410; calls by dose curve; note: potency is the fitted concentration of half-maximal effect)
Outline: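 O-Demethylation of luciferin 6' methyl ether by human CYP1A2 is monitored as luciferase luminescence. Substrate sits at Km (100uM); enzyme is 20nM. Values are scaled to 57 uM furafylline as maximal inhibition.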

[2] = biological target: Mitogen-activated protein kinase 10 (Mus musculus) (UniProt Q61831); assay: JNK3 AlphaScreen Assay (AID 530; active = well fitted curve in either direction with a large enough effect, not every such curve was filed as active;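 note: kinase came from lysate of stimulated human HepG2 cells; signal reports phosphorylation of biotinylated GST-cJun 1-79 at Ser73 with 10 µM ATP; series mostly up to about 57 µM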)
Outline: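 Activity was read by AlphaScreen after JNK3-containing HepG2 lysate (cytokine pre-activated) phosphorylated biotinylated GST-cJun with 10 uM ATP at room temperature. Phospho-Ser73 cJun antibody with Protein-A acceptor beads provided detection.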

[3] = biological target: 3',5'-cyclic-AMP phosphodiesterase 4B (Homo sapiens) (UniProt Q07343); assay: qHTS Assay for Inhibitors of PDE-IV (AID 607; active = well fitted activation curve with a large enough effect in the main read-out, with a control signal flat, not every such curve was filed as active)
Outline: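 Cell-based read-out of cAMP via a modified cyclic nucleotide-gated channel and membrane potential dye (535/590 nm) in HEK293 cells expressing PDE4 endogenously. Compounds tested up to 22.9 uM final; 100 uM RO 20-1724 reference.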

[4] = biological target: Cytochrome P450 2C9 (Homo sapiens) (UniProt P11712); assay: qHTS Assay for Inhibitors and Substrates of Cytochrome P450 2C9 (AID 883); note: potency is the fitted concentration of half-maximal effect; nearly all actives have a fitted effect of over 60% in size
Outline: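 10nM CYP2C9 + 100uM Luciferin-H (=KM), 25mM KPO4; cpd 10 min 37C; NADPH regen, 60 min 37C; stop/detect with P450 Glo-Buffer 20 min; luminescence. Norm. to 57uM sulphaphenazole as full inhibition.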

[5] = biological target: Cytochrome P450 3A4 (Homo sapiens) (UniProt P08684); assay: qHTS Assay for Inhibitors and Substrates of Cytochrome P450 3A4 (AID 884); note: potency is the fitted concentration of half-maximal effect; nearly all actives have a fitted effect of over 50% in size
Outline: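 Luminescent readout of luciferin produced by CYP3A4 (20 nM) dealkylation of Luciferin-PPXE, 25 uM (its KM). NADPH-driven reaction ran 60 min at RT after 10 min compound preincubation; data scaled to 57 uM ketoconazole as 100% inhibition.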

[6] = biological target: Cytochrome P450 3A4 (Homo sapiens) (UniProt P08684); assay: qHTS Assay for Activators of Cytochrome P450 3A4 (AID 885); note: nearly all actives have a fitted effect of over 65% in size
Outline: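 Luminescent readout of luciferin formed from 25 uM Luciferin-PPXE (KM level) by 20 nM CYP3A4 in 200 mM KPO4, with 60 min NADPH-driven reaction at room temperature after 10 min compound exposure. Ketoconazole (57 uM) defined 100% inhibition.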

[7] = biological target: Cytochrome P450 2C19 (Homo sapiens) (UniProt P33261); assay: qHTS Assay for Inhibitors and Substrates of Cytochrome P450 2C19 (AID 899); note: potency is the fitted concentration of half-maximal effect; nearly all actives have a fitted effect of over 60% in size
Outline: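 Luminescent read-out of luciferin formed from Luciferin-H EGE (10uM, equal to KM). Enzyme 5nM in 50mM KPO4; compound added, 10 min at 37C, then NADPH regenerating system for 60 min at 37C. Full inhibition defined by 57uM ketoconazole.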

[8] = biological target: Cytochrome P450 2D6 (Homo sapiens) (UniProt P10635); assay: qHTS Assay for Inhibitors and Substrates of Cytochrome P450 2D6 (AID 891); note: potency is the fitted concentration of half-maximal effect; nearly all actives have a fitted effect of over 60% in size
Outline: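 Luminescent read-out of luciferin formed by 5 nM human CYP2D6 demethylating 30 uM Luciferin-ME EGE (Km level) over 60 min at room temperature after NADPH regeneration addition. Data normalized to full inhibition by 1.43 uM quinidine.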

Chain of Cytochrome P450 2C9 (Homo sapiens) (P11712 whole entry, looked up): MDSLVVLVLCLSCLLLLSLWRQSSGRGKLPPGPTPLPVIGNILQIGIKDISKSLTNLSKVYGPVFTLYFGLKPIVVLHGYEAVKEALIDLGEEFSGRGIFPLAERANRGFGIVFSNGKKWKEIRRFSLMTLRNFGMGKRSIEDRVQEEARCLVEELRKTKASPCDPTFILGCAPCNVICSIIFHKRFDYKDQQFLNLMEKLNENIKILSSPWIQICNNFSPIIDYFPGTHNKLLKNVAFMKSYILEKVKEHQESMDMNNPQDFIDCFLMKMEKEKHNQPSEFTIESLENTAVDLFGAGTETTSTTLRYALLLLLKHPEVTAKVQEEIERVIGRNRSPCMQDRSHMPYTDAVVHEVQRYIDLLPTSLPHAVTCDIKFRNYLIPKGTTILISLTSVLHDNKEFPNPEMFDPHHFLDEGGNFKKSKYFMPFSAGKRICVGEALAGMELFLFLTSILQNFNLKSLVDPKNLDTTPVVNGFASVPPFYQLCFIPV
Chain of Cytochrome P450 3A4 (Homo sapiens) (P08684 whole entry, looked up): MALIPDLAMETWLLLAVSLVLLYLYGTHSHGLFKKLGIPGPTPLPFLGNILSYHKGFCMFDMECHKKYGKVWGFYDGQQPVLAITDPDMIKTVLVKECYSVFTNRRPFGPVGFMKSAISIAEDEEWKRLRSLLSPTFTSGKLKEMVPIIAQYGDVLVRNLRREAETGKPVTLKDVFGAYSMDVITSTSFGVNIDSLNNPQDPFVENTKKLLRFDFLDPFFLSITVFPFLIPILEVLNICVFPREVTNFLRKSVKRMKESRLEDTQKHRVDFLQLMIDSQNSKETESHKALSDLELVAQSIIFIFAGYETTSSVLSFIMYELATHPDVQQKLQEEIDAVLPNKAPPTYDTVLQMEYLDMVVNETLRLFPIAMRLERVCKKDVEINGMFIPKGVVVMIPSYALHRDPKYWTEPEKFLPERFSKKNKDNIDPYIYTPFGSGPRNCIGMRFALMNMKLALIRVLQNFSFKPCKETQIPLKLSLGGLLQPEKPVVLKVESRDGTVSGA
Chain of Cytochrome P450 1A2 (Homo sapiens) (P05177 whole entry, looked up): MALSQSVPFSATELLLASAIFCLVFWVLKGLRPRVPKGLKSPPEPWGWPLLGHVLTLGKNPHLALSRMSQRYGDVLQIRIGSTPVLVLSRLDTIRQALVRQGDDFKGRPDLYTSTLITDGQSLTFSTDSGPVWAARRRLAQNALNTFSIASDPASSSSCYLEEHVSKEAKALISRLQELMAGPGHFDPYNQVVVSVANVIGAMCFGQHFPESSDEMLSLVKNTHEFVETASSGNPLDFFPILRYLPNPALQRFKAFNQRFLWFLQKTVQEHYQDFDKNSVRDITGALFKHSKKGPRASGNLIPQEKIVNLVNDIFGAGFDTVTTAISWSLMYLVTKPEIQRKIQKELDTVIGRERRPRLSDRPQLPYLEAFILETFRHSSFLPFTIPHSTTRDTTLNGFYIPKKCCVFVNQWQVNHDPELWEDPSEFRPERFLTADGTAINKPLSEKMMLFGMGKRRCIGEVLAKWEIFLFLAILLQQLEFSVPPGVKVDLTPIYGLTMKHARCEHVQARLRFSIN
Chain of Cytochrome P450 2C19 (Homo sapiens) (P33261 whole entry, looked up): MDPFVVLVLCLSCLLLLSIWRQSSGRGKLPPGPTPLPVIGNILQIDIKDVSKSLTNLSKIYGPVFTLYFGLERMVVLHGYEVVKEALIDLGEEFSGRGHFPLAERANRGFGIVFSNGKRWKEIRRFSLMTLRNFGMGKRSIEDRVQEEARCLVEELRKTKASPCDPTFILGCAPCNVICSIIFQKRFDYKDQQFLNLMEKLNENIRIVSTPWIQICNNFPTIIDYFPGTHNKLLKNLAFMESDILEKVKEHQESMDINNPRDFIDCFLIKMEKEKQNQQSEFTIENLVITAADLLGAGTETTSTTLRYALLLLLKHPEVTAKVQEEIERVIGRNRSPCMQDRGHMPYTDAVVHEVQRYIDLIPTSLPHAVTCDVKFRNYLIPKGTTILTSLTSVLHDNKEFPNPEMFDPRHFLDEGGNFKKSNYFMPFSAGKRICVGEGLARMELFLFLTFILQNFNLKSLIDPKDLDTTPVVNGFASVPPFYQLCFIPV
Chain of 3',5'-cyclic-AMP phosphodiesterase 4B (Homo sapiens) (Q07343 whole entry, looked up): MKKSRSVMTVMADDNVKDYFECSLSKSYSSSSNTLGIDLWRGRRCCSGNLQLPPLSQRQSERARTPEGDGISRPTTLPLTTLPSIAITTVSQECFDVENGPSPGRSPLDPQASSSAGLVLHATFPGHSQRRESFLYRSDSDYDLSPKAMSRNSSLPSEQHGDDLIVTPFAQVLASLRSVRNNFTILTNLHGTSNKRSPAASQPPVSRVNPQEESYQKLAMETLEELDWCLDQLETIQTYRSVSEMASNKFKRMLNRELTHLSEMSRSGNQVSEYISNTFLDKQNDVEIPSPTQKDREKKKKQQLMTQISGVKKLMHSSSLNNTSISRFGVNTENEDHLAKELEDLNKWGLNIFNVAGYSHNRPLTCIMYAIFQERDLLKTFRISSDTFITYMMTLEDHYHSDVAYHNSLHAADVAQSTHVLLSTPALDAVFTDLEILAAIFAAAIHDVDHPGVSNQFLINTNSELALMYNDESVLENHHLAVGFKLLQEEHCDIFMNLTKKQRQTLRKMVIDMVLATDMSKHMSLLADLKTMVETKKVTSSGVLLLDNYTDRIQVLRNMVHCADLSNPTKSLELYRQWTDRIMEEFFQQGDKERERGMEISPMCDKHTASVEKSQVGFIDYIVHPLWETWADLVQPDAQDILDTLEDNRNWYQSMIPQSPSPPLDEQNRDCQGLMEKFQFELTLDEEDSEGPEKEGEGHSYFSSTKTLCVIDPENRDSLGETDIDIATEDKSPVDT
Chain of Cytochrome P450 2D6 (Homo sapiens) (P10635 whole entry, looked up): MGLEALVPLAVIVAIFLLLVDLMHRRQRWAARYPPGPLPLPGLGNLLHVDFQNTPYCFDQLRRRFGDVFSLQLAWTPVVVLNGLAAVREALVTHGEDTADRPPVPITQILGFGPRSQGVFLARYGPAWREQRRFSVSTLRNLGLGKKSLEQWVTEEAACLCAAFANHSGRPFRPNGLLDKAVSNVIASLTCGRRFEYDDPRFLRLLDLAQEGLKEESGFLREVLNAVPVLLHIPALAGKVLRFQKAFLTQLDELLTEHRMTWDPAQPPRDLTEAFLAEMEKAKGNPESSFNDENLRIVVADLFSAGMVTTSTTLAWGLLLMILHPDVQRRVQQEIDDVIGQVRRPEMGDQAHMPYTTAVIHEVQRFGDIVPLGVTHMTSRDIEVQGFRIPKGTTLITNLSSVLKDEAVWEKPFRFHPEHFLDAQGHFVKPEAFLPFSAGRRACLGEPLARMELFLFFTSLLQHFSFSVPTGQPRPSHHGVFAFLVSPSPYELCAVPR

SMILES	Potency [1]	Potency [2]	Potency [3]	Potency [4]	Potency [5]	Potency [6]	Potency [7]	Potency [8]
COC(=O)[C@@]1(Cc2ccccc2)[C@H]2c3cc(C(=O)N4CCCC4)n(Cc4cc(F)cc5c4OCOC5)c3C[C@H]2CN1C(=O)c1ccccc1	inactive	inactive	inactive	0.316 µM (active)	3.98 µM (active)	inactive	0.251 µM (active)	
Nc1ccccc1C#Cc1ccccc1	0.501 µM (active)	inactive	inactive	7.94 µM (active)		inactive		
COC(=O)[C@@]1(Cc2ccccc2)[C@H]2c3cc(C(=O)N4CCCC4)n(Cc4ccsc4Br)c3C[C@H]2CN1C(=O)c1ccccc1	inactive	inactive	inactive	2 µM (active)	3.98 µM (active)		2.51 µM (active)	
O=C(NCCc1c[nH]c2ccccc12)[C@H]1C[C@@H]1[C@H](NP(=O)(c1ccccc1)c1ccccc1)c1ccccc1	12.6 µM (active)	inactive	inactive	2 µM (active)	1.58 µM (active)	inactive	1.26 µM (active)	
COC(=O)[C@@]1(Cc2ccc(F)cc2)[C@H]2c3cc(C(=O)N(C)C)n(Cc4cc(F)c(F)c(F)c4)c3C[C@H]2CN1C(=O)c1ccccc1	inactive	inactive	inactive					
C[C@@H](C(=O)NCCc1c[nH]c2ccccc12)[C@H]1C[C@]1(C)[C@H](NC(=O)OCc1ccccc1)c1ccccc1	15.8 µM (active)	inactive	inactive	0.631 µM (active)	1.58 µM (active)	inactive	2.51 µM (active)	2 µM (active)
C/C(=C\C1CCCCC1)C(NC(=O)c1ccc(C(F)(F)F)cc1)c1ccc(-c2ccccc2)cc1 (stereo not given)	inactive	inactive	inactive					
O=C(Nc1ccc2ccccc2c1)[C@H]1C[C@@H]1[C@H](NP(=O)(c1ccccc1)c1ccccc1)c1ccccc1	10 µM (active)	inactive	inactive	3.16 µM (active)	2.51 µM (active)	inactive	3.16 µM (active)	
CC(=O)N[C@@H](c1ccccc1)[C@]1(C)C[C@H]1[C@@H](C)C(=O)Nc1ccc2ccccc2c1	12.6 µM (active)	inactive	inactive	6.31 µM (active)	7.94 µM (active)	inactive	0.398 µM (active)	
COC(=O)[C@@]1(Cc2ccc(F)cc2)[C@H]2c3cc(C(=O)N4CCCC4)n(CCc4c[nH]c5ccccc45)c3C[C@H]2CN1C(=O)c1ccccc1	inactive	inactive	inactive	2.51 µM (active)				
COC(=O)[C@@]1(Cc2ccc(F)cc2)[C@H]2c3cc(C(=O)N(C)C)n(Cc4ccc(Cl)c(C(F)(F)F)c4)c3C[C@H]2CN1C(=O)c1ccccc1	15.8 µM (active)	inactive	inactive	3.98 µM (active)	2 µM (active)	inactive		
COC(=O)[C@@]1(Cc2ccc(F)cc2)[C@H]2c3cc(C(=O)N4CCCC4)n(CCF)c3C[C@H]2CN1C(=O)c1ccccc1	15.8 µM (active)	inactive	inactive					
COC(=O)[C@@]1(Cc2ccccc2)[C@H]2c3cc(C(=O)N4CCCC4)n(Cc4ccc(C(F)(F)F)nc4)c3C[C@H]2CN1C(=O)c1ccccc1	inactive	inactive	inactive	5.01 µM (active)	3.16 µM (active)	inactive		
C[C@@H](C(=O)Nc1ccc2ccccc2c1)[C@H]1C[C@]1(C)[C@H](NC(=O)c1cnccn1)c1ccccc1	25.1 µM (active)	inactive	inactive	5.01 µM (active)		inactive		
COC(=O)[C@@]1(Cc2ccc(F)cc2)[C@H]2c3cc(C(=O)N4CCCC4)n(CCCNc4ncc(C(F)(F)F)cc4Cl)c3C[C@H]2CN1C(=O)c1ccccc1	inactive	inactive	inactive	3.16 µM (active)		inactive		
C[C@@]1(C(NC(=O)c2ccccc2)c2ccc(-c3ccccc3)cc2)C[C@H]1C1CCCCC1 (stereo not given in full)	inactive	inactive	inactive					
COC(=O)[C@@]1(Cc2ccc(F)cc2)[C@H]2c3cc(C(=O)N4CCCC4)n(Cc4ccccc4)c3C[C@H]2CN1C(=O)c1ccccc1	20 µM (active)	inactive	inactive	3.98 µM (active)		inactive		
CC1=C(C(=O)OCc2ccccc2)C(c2ccc3ccccc3c2)NC(=O)N1CCCCCC(=O)O (stereo not given)	20 µM (active)	inactive	inactive	7.94 µM (active)		inactive		
